Assay results from PubChem BioAssay (NCATS).
Results filed as inconclusive are left out. A call without a number means that no potency is given here. The source made the active and inactive calls. Calls come from the whole dose curve; as a rule, active = well fitted inhibition curve with a large enough effect; inconclusive = small, poorly fitted or top-dose-only effect; inactive = flat fitted curve, though single readings scatter.

System: Zika virus NS2B-NS3 protease
Experiment: Primary screen GU AMC qHTS for Zika virus inhibitors (AID 1347154); note: nearly all actives have a fitted effect of over 70% in size
Conditions: Zika NS2B-NS3 unlinked protease, AMC fluorogenic substrate; series mostly up to 54.1 µM
Method in brief: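 Fluorogenic AMC-substrate cleavage by noncovalent NS2B-NS3 protease complex (25 nM, pH 8.0 Tris buffer with Tween 20) followed for 15 minutes at room temperature (~20% conversion). Percent inhibition from ex340/em450 signal change, fitted by 4-parameter Hill equation.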

SMILES	Potency
CC(=O)C1=C(O)C=C2Oc3c(C(C)=O)c(O)c(C)c(O)c3C2(C)C1=O (configuration not stated)	inactive
CCNC(=O)Nc1ccc(-c2nc3c(c(N4CCOC[C@H]4C)n2)CCN(C2COC2)C3)cc1	inactive
CC(C)n1cnc2c(NCCc3ccc(O)cc3)nc(-c3csc4ccccc34)nc21	inactive
Cc1cnn(C)c1C(=O)Nc1cc(Nc2ccc3c(C=Cc4ccccn4)n[nH]c3c2)ccc1F	inactive
OCCNC1CCCc2c1[nH]c1ccc(-c3ccccc3)cc21 (configuration not stated)	inactive
COc1cc(OC)c(NC(=O)Nc2cc(C)on2)cc1Cl	inactive
CC(=O)N[C@H]1[C@@H]([C@H](O)[C@H](O)CO)OC(C(=O)O)=C[C@@H]1N=C(N)N	inactive
COc1ccc2cc([S+]([O-])Cc3ncc(C)c(OC)c3C)nc2c1	inactive
CN1[C@H]2CC(OC(=O)[C@@H](CO)c3ccccc3)C[C@H]1[C@H]1O[C@H]12 (some centres not stated)	inactive
C[C@]12CC[C@@H]3c4ccc(O)cc4CC[C@H]3[C@H]1CC[C@H]2O	inactive
OC[C@H]1OC(O)C[C@@H](O)[C@H]1O (some centres not stated)	inactive
Cc1cncc2cccc(S(=O)(=O)N3CCCN(C(=O)CN)C[C@@H]3C)c12	inactive
CC[C@H](CC[C@@H](C)[C@H]1CC[C@H]2[C@@H]3CC=C4C[C@@H](O)CC[C@]4(C)[C@@H]3CC[C@]12C)C(C)C	inactive
O=C(O)C=Cc1ccc(Cn2ccnc2)cc1	inactive
c1ccc2c(Oc3nc(Nc4ccc(N5CCOCC5)cc4)c4ncn(C5CCCCC5)c4n3)cccc2c1	inactive
Cc1ccc2nc(NCCN)c3ncc(C)n3c2c1	inactive
CC(=O)OCC(=O)[C@@]12N=C(C)O[C@H]1C[C@H]1[C@@H]3CCC4=CC(=O)C=C[C@]4(C)[C@@H]3[C@@H](O)C[C@@]12C	inactive
CCOC(=O)[C@H](CCc1ccccc1)N[C@@H](C)C(=O)N1[C@@H](C(=O)O)C[C@H]2CCC[C@@H]21	inactive
CC(=O)OCC(=O)[C@@]1(O)CC[C@H]2[C@@H]3CCC4=CC(=O)CC[C@]4(C)[C@@H]3C(=O)C[C@@]21C	inactive

SMILES	Potency
O=C1NC(O)CCN1[C@@H]1O[C@H](CO)[C@H](O)[C@H]1O (some centres not stated)	inactive
COC(=O)[C@@H]1CC2=CC(=O)CC[C@]2(C)[C@@]23O[C@@H]2C[C@@]2(C)[C@H](CC[C@@]24CCC(=O)O4)[C@@H]13	inactive
CN(C)CCN1C(=O)c2cccc3cc(N)cc(c23)C1=O	inactive
OC[C@@H](O)[C@@H](O)[C@H](O)[C@@H](O)CO	inactive
CON=C(C(=O)N[C@@H]1C(=O)N2C(C(=O)O)=C(CSC(=O)c3ccco3)CS[C@H]12)c1csc(N)n1	inactive
Nc1ccc(C(=O)Nc2cccc(-c3nc(N4CCOCC4)c4oc5ncccc5c4n3)c2)cn1	inactive
O=C(O)CCCCCC(=O)NN=C1CCCC1	inactive
Cn1cnc2c(F)c(Nc3ccc(Br)cc3F)c(C(=O)NOCCO)cc21	inactive
FC(F)(F)c1ccc(Nc2nc3ccc(Oc4ccnc(-c5ncc(C(F)(F)F)[nH]5)c4)cc3[nH]2)cc1	inactive
COc1cc2c(Nc3ccc(Cl)c(Cl)c3F)ncnc2cc1OCC1C[C@@H]2CN(C)C[C@H]2C1	inactive
CCc1c(O)cc(O)c(C(=O)c2ccc(OCCN3CCOCC3)c(OC)c2)c1CC(=O)N(CCOC)CCOC	inactive
CCOC(=O)N1CCN([N+]([O-])=NOc2ccc([N+](=O)[O-])cc2[N+](=O)[O-])CC1	inactive
C[C@H]1O[C@H](O[C@H]2[C@H](O)[C@@H](O)[C@@H](O[C@H]3[C@H](O)[C@@H](O)C(O)O[C@H]3CO)O[C@H]2CO)[C@H](O)[C@@H](O)[C@H]1N[C@H]1C=C(CO)[C@@H](O)[C@H](O)[C@@H]1O (some centres not stated)	inactive
COc1ccnc2[nH]cc(C(=O)C(=O)N3CCN(C(=O)c4ccccc4)C[C@@H]3C)c12	inactive
C[C@H](CCC(=O)O)[C@H]1CC[C@H]2[C@@H]3[C@H](O)C[C@@H]4C[C@H](O)CC[C@]4(C)[C@@H]3CC[C@]12C	inactive
Cn1cc(-c2ccc3ncc(Cc4ccc5ncccc5c4)n3n2)cn1	inactive
COc1cc(N2CCC(C(N)=O)CC2)ccc1Nc1nc(N)c(Cl)c(Nc2ccccc2S(=O)(=O)C(C)C)n1	inactive
CCOc1cc2c(c(F)c1OCC)C(=N)N(CC(=O)c1cc(N3CCOCC3)c(OC)c(C(C)(C)C)c1)C2	inactive
